# Bioassay records from PubChem BioAssay.
# A selection: hits, their analogues and other compounds. The true share with any hit is near 13%.
# USP17 inh: human USP17-like deubiquitinase inhibition; inhibition, % at 50 µM; purified USP17, Ub-rhodamine cleavage fluorescence, 3 h; 47,000 compounds, 6.5% hits
# USP28 inh: blocks human USP28 ubiquitin-rhodamine cleavage. Q96RU2. purified USP28, Ub-rhodamine cleavage fluorescence, 30 min. inhibition, % at 25 µM. 47,000 compounds, 3% hits. AID 1645857
# USP30 block: human USP30 deubiquitinase inhibition; purified USP30, Ub-rhodamine cleavage fluorescence; inhibition, % at 25 µM; 47,000 compounds, 5.3% hits; AID 1645860
# Target sequence (Q70CQ3 whole entry, looked up): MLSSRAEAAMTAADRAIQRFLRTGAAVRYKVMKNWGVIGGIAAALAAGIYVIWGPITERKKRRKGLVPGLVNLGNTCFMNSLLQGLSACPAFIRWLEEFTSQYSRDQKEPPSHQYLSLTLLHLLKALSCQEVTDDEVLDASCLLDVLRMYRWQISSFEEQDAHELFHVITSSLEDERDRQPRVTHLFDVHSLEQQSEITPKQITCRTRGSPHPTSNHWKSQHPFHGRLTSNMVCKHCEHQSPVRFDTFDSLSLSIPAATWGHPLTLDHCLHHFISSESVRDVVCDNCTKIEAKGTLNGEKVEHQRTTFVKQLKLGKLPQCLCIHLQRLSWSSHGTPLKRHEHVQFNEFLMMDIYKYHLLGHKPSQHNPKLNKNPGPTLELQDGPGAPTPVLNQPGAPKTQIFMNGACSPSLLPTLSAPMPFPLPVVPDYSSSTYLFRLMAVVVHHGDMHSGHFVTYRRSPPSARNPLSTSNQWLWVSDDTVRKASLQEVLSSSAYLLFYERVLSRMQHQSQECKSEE
# USP8 block: inhibitors of human USP8 deubiquitinase; purified USP8, Ub-rhodamine cleavage fluorescence, 30 min; inhibition, % at 20 µM; P40818; 47,000 compounds, 4.2% hits
# Hits are given with their value; . = inactive; / = no result shown. Rule as the data show it: active = inhibition above about 30%; inactive = the rest.
SMILES,USP17 inh,USP28 inh,USP30 block,USP8 block
NCCNC(=O)NC1CCN(c2nc(-c3cccnc3)nc3ccccc23)CC1,.,.,.,.
Cc1cc(C)n(-c2nc3ccccc3nc2N2CCN(c3ccc([N+](=O)[O-])cc3)CC2)n1,.,.,.,.
CCOC(=O)c1noc2nc(C)n(Cc3nc(-c4ccc(OC)cc4)oc3C)c(=O)c12,.,.,.,.
O=C(Nc1ccc(-n2cccc2)c(Cl)c1)c1cccc([N+](=O)[O-])c1,.,.,.,.
COc1c(O)cc2cc(C)oc(=O)c2c1O,.,.,36,.
CCc1ccc(NC(=O)CSc2[nH]c(=O)c(C(=O)O)cc2C#N)cc1,42,48,.,54
COc1ccc(C(=O)N(Cc2ccccc2)C(C)(C)c2ccccc2)c(OC)c1,.,.,44,.
CN(C)c1ccc(N2CCC(C3CC=CCN(Cc4ccccc4)C3=O)CC2)nn1 (stereo unspecified),.,.,.,.
CCN(CC)C(=O)Cn1cc(S(=O)(=O)Cc2ccccc2Cl)c2ccccc21,37.7,.,.,.
O=C(C1CCCCC1)N1CCCC(c2nn(CCOc3ccccc3)c3nccnc23)C1 (stereo unspecified),31,.,33,.
O=C(Nc1ccc2c(c1)OCCCO2)c1cc(S(=O)(=O)N2CCCCC2)ccc1N1CCCC1,68.3,.,78.4,.
Cc1cc(Nc2cccc(C(=O)Nc3ccccc3C)c2)n2nc(-c3cccnc3)nc2n1,.,.,46.1,.
O=C(CCCN1C(=O)c2cccnc2Sc2ccccc21)Nc1cc(F)ccc1F,.,.,.,.
O=C(Nc1cnc(N2CCCC2)nc1)c1ccc(F)cc1,.,.,.,.
O=C(CN1C(=O)c2ccccc2S1(=O)=O)Nc1c(F)cccc1F,.,.,.,.
O=C(Nc1ccccc1F)N1CCN(c2cc(-c3ccncc3)[nH]n2)CC1,.,.,.,.
Cc1ccc(NC(=O)N2CCN(c3cnn4c(C5CC5)nnc4c3)CC2)cc1,.,.,.,.
Cc1ccccc1OCCCn1c(C2CC(=O)N(Cc3ccccc3)C2)nc2ccccc21 (stereo unspecified),.,.,48.6,.
O=C(NC1(O)C(=O)c2ccccc2C1=O)c1cccc2c1-c1ccccc1C2=O,91,.,45,95
Cc1c(Cc2ccccc2)c(=O)oc2cc(OCc3nn[nH]n3)ccc12,36,44,38,.
Cc1ccccc1NS(=O)(=O)c1cc2[nH]c3c(c2cc1C)C(=O)CCC3,58.3,57.1,68.8,40.3
O=C(NC(Cc1ccccc1)C(=O)Nc1ccc(-n2cnnn2)cc1)c1ccccc1 (stereo unspecified),.,.,.,.
O=C1CCN(c2ncnc3cc(-c4ccc(F)cc4)sc23)CC1,31,.,.,.
C/C=C(\C)CC(C)C(O)C(C)C1OC2(CC(OC)C1C)OC(C(C)C(O)C(C)\C=C/C=C/C=C/C=C/C=C\C(CC(=O)O)OC)C(C)CC2O (stereo unspecified),.,.,.,.
Clc1ccc(CN2CCc3nc(Nc4ccc5c(c4)OCO5)ncc3C2)cc1,.,.,.,30.1
SMILES,USP17 inh,USP28 inh,USP30 block,USP8 block
O=C(NCc1ccccc1)[C@H]1C[C@@H]2CN(CC3CC3)C[C@H]1O2,.,.,.,.
O=c1c2cc(Cl)ccc2ncn1Cc1csc(-c2ccccc2)n1,.,.,44,.
COc1ccc(CNC(=O)CCn2c(=O)c3sccc3n(Cc3ccccc3C#N)c2=O)cc1,55,.,56,.
CC(C)(C)c1nn(-c2ccccc2)c2[nH]c(=O)c(CNC3CC3)cc12,.,.,.,82
Cc1cc(C)cc(N2CC(C)Cn3c2nc2c3c(=O)n(CC(=O)OCc3ccccc3)c(=O)n2C)c1 (stereo unspecified),.,.,.,.
CCOC(=O)c1c(C)oc2nc(CSc3ccccc3)[nH]c(=O)c12,.,61.5,.,.
CC(C)(C)c1nn(-c2ccccc2)c2[nH]c(=O)c(CNCc3ccc4c(c3)OCO4)cc12,.,.,.,80
CC(CNC(=O)c1cnn2c3c(cnc12)CCCC3)c1ccccc1 (stereo unspecified),.,.,30.6,.
O=C(NCCn1ccc2ccccc21)C(=O)c1cn(CC(=O)N2CCOCC2)c2ccccc12,.,.,.,.
COC(=O)c1ccc(-c2nc3cnccn3c2Nc2c(C)cccc2C)cc1,.,.,.,.
O=C(Cn1ccc2ccn(Cc3ccccc3)c2c1=O)Nc1ccccc1Cl,33,.,.,77
Cc1ccc(NC(=O)CSc2nncc3ccccc23)cc1,.,.,.,.
Cc1nc(SCC(=O)c2ccc(Cl)cc2)c2oc3ccccc3c2n1,.,.,.,.
Cn1nc(-c2ccccc2)c(COC(=O)c2ccc(Cl)c(Cl)c2)c1Cl,.,.,.,.
N#Cc1ccc(OCc2noc(-c3ccc(F)cc3)n2)cc1,.,.,.,38
COc1ccc(-n2nc(C)c3c2NC(=O)CC3C(=O)c2ccc3c(c2)OCO3)cc1 (stereo unspecified),.,.,39,.
Cc1cc(Nc2ccc(C(=O)NCc3ccco3)cc2)n2nc(-c3cccnc3)nc2n1,74.7,.,30.3,.
COc1ccc(CCNC(=O)Cn2c(=O)c3sccc3n(Cc3ccccc3C#N)c2=O)cc1OC,.,.,.,.
COc1ccc(CCNC(=O)[C@@H](NC(=O)N2CCn3c2nc2ccccc23)C(C)C)cc1OC,.,.,.,.
O=C(COC(=O)c1ccc2ncsc2c1)Nc1ccc(F)c(F)c1,.,.,.,.
O=C(c1cc(-c2cccnc2)n(-c2ccc(F)cc2)n1)N1CCc2ccccc21,.,.,.,.
COc1ccc(-c2cc(N3CCC(NC(=O)c4ccccc4)C3)n[nH]2)cc1 (stereo unspecified),56,.,.,.
O=C(Cn1cnc2c(c1=O)CCN(Cc1ccccc1)C2)Nc1ccccc1Cl,.,.,.,.
Cc1nc2n(n1)C(CC(=O)Nc1ccc3c(c1)OCCO3)C(=O)N2 (stereo unspecified),.,.,.,.
O=c1[nH]c(C2CCN(S(=O)(=O)c3ccc(S(=O)(=O)N4CCOCC4)cc3)CC2)nc2c1nnn2Cc1ccc(F)cc1,.,.,.,89.5
SMILES,USP17 inh,USP28 inh,USP30 block,USP8 block
O=C(COC(=O)c1ccc2[nH]c3c(c2c1)CCCC3)Nc1ccccc1-c1ccccc1,/,.,.,.
Cc1cc(C)n(-c2nnc(NCc3ccc(Cl)cc3)nn2)n1,.,.,.,45
CN(C)c1ccc(CN2CCc3nc(-c4ccncc4)[nH]c(=O)c3C2)cc1,.,.,.,.
COc1ccc(C2CC(=O)N(CC(=O)c3ccccc3)c3ccccc3S2(=O)=O)cc1OC (stereo unspecified),.,.,.,.
O=C(Nc1cccc(S(=O)(=O)N2CCOCC2)c1)C1Cc2ccccc2CN1C(=O)c1ccco1 (stereo unspecified),/,.,.,40
COc1ccc(C(=O)CSc2nnc(-c3cc4ccccc4o3)n2C)cc1,.,.,.,.
N#Cc1cccc(NC2COC3(CCN(C(=O)c4cccnc4)C3)C2)c1 (stereo unspecified),.,.,.,.
O=C1CC(c2ccc(C(F)(F)F)cc2)c2c(nc(-c3ccccc3)[nH]c2=O)N1 (stereo unspecified),.,.,.,64.7
CCN(CC)C(=O)Cn1c(C2CC(=O)N(Cc3ccc(F)cc3)C2)nc2ccccc21 (stereo unspecified),.,.,.,.
O=C(NCCC1=CCCCC1)c1cnn2c3c(cnc12)CCCCCC3,.,.,37.8,.
